Data published in PubChem BioAssay (NCATS).
“And” between values parts separate entries of the source, which are not always exact repeats. Equal values may be shown once. Records with an inconclusive call do not appear. The source made the active and inactive calls. Unless noted, calls come from the whole dose curve.

Columns and labels:
[1] = biological target: Bile acid receptor (Homo sapiens) (UniProt Q96RI1); experiment: qHTS assay for small molecule antagonists of farnesoid X receptor signaling (AID 588526); note: % is set by controls: 0 for no effect and ±100 for the full control effect
Bile acid receptor (Homo sapiens), sequence (Q96RI1 whole entry, looked up): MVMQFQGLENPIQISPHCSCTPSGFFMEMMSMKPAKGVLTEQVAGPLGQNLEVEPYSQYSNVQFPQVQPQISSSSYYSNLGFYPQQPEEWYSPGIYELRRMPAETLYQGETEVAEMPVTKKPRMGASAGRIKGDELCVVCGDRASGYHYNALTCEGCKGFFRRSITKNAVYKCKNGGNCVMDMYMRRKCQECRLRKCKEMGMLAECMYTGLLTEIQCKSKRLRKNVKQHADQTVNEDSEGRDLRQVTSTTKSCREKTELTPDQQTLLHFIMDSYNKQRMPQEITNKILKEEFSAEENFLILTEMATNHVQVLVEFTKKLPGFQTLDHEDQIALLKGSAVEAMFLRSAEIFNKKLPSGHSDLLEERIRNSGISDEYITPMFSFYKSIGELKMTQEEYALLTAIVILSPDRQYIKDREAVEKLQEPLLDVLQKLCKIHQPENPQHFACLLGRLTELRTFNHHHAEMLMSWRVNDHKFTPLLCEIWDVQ
Outline: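 Antagonist mode: titrated compounds tested against chenodeoxycholic acid stimulation (normalized to 50 uM CDCA and DMSO) in GeneBLAzer HEK293T cells for 16 h. Beta-lactamase read by CCF4 fluorescence; IC50 from Hill fits.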

[2] = biological target: Glucocorticoid receptor (Homo sapiens) (UniProt P04150); experiment: qHTS assay for small molecule agonists of glucocorticoid receptor signaling (AID 588532; active = well fitted curve in the direction sought with a large enough effect in the signal ratio, with a control signal flat; the % refers to the signal ratio;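 note: 100% = dexamethasone at 0.1 µM and 0% = DMSO only wells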); settings: HeLa MMTV-bla, beta-lactamase ratio, agonist, 18 h; active compounds read high; percent of dexamethasone control, DMSO zero
Glucocorticoid receptor (Homo sapiens), sequence (P04150 whole entry, looked up): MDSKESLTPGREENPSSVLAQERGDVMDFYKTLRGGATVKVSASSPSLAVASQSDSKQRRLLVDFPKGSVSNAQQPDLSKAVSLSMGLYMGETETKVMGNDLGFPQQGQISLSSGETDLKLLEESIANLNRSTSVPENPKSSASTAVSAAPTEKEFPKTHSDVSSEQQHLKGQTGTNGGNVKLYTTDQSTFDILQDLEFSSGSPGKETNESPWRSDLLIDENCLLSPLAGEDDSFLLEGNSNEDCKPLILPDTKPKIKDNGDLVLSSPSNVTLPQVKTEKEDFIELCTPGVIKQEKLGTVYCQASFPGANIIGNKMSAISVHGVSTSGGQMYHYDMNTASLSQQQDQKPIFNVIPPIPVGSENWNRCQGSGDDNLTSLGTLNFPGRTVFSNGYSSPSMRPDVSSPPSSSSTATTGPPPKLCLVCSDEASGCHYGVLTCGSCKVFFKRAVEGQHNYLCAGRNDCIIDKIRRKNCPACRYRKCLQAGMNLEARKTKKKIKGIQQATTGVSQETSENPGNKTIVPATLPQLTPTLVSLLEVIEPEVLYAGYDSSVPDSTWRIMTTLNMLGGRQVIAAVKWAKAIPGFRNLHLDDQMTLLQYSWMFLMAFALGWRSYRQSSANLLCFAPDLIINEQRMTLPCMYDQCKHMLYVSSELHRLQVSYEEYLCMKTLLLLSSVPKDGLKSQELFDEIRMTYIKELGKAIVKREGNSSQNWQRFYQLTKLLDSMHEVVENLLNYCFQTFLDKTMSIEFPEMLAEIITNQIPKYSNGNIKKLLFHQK
Outline: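 MMTV-bla HeLa beta-lactamase reporter cells in 1% charcoal/dextran FBS medium, compounds up to 92 uM for 18 h at 37 C, CCF4 readout; normalized to 0.1 uM dexamethasone (100%), EC50 and efficacy from Hill fits.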

[3] = biological target: Vitamin D3 receptor (Homo sapiens) (UniProt P11473); experiment: qHTS assay for small molecule antagonists of vitamin D receptor signaling (AID 588541);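 note: receptor activated by calcitriol during compound treatment; series mostly up to about 77 µM; % is set by controls: 0 for no effect and ±100 for the full control effect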
Vitamin D3 receptor (Homo sapiens), sequence (P11473 whole entry, looked up): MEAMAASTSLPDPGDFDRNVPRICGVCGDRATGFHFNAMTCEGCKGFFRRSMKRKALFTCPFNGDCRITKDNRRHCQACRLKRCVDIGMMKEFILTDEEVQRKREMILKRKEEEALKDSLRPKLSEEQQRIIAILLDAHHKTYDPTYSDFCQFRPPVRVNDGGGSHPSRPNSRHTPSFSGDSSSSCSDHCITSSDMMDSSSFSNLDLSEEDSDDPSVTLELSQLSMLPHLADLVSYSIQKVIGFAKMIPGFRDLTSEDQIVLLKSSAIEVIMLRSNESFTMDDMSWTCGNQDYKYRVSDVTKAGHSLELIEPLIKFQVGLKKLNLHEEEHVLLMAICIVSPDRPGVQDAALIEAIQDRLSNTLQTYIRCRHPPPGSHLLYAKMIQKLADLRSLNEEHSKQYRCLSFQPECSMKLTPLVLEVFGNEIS
Outline: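 VDR-UAS-bla HEK293T cells in 2% charcoal-stripped FBS were stimulated with 1-alpha,25-dihydroxyvitamin D3 (3 nM final) plus compound for 16 h at 37 C. The beta-lactamase CCF4 readout was normalized to 50 nM agonist and DMSO, and Hill fits gave IC50.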

[4] = biological target: Thyroid hormone receptor beta (Homo sapiens) (UniProt P10828); experiment: qHTS assay for small molecule antagonists of thyroid hormone receptor beta signaling (AID 588547; active = well fitted inhibition curve with a large enough effect in the signal ratio, with a control signal flat, not every such curve was filed as active; the % refers to the signal ratio;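 note: cells stimulated with 0.4 nM T3 agonist during compound exposure; series mostly up to about 77 µM; % is set by controls: 0 for no effect and ±100 for the full control effect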); settings: TR-UAS-bla HEK293, beta-lactamase ratio, antagonist mode, 18 h
Thyroid hormone receptor beta (Homo sapiens), sequence (P10828 whole entry, looked up): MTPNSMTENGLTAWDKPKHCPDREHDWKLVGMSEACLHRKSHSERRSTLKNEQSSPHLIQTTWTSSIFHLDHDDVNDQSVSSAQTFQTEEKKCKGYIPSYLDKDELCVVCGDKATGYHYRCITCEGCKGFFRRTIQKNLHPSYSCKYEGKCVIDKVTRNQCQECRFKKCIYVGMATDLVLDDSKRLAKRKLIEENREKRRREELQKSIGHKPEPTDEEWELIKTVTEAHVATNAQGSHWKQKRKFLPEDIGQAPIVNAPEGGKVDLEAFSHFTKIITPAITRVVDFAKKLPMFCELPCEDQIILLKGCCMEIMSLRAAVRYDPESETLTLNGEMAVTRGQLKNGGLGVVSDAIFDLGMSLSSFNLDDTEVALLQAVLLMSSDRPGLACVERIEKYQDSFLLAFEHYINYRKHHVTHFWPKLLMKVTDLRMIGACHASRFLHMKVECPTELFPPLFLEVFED
Outline: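 TR-UAS-bla GripTite HEK293 cells in 2% charcoal/dextran FBS medium; compounds 0.59 nM to 92 uM with T3 at 0.4nM final, 18 h at 37 C. Beta-lactamase read by CCF4 fluorescence (460/530 nm); Hill fits gave IC50 and efficacy.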

[5] = qHTS assay for small molecule activators of the p53 signaling pathway (AID 651743; active = well fitted activation curve with a large enough effect in the signal ratio, not every such curve was filed as active; the % refers to the signal ratio; note: series mostly up to about 92 µM; % of control where 0% means no effect); settings: HCT-116 p53RE-bla, beta-lactamase FRET ratio, 16 h; activation: active compounds read high
Outline: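 Following 16 hours of compound exposure at 37 C, HCT-116 cells bearing the p53RE-bla reporter were loaded with LiveBLAzer B/G FRET substrate for 2 hours at room temperature and fluorescence intensity was recorded.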

[6] = biological target: Vitamin D3 receptor (Homo sapiens) (UniProt P11473); experiment: qHTS assay for small molecule agonists of vitamin D receptor signaling (AID 588543);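 note: 0% = DMSO basal and 100% = reference agonist control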
Outline: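 Reporter cells (HEK293T, VDR-UAS-bla) were seeded in medium with 2% charcoal-stripped serum and incubated 5 h, then compounds in concentration series were added for 16 h at 37 °C. Stimulation was scaled between DMSO basal and 50 nM 1α,25-dihydroxyvitamin D3.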

[7] = biological target: Peroxisome proliferator-activated receptor gamma (Homo sapiens) (UniProt P37231); experiment: qHTS assay for small molecule antagonists of peroxisome proliferator-activated receptor gamma signaling (AID 588537; active = well fitted inhibition curve with a large enough effect in the signal ratio, with a control signal flat, not every such curve was filed as active; the % refers to the signal ratio;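 note: reporter cells co-stimulated with 50 nM rosiglitazone agonist during compound treatment; % of control where 0% means no effect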)
Peroxisome proliferator-activated receptor gamma (Homo sapiens), sequence (P37231 whole entry, looked up): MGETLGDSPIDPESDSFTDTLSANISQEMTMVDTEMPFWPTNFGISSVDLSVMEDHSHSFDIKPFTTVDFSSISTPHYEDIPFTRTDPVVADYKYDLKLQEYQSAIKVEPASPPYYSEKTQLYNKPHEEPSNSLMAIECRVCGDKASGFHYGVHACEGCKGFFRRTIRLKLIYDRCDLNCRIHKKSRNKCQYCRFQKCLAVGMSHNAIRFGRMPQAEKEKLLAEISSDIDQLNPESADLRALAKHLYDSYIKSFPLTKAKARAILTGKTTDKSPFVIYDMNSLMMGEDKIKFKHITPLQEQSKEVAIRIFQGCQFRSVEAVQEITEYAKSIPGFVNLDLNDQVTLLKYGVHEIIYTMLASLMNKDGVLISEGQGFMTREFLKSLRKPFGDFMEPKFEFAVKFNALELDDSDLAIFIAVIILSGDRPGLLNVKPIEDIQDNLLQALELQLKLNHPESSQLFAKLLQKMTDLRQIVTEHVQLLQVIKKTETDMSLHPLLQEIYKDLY
Outline: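 Fluorescence at 460 and 530 nm (405 nm excitation) reported beta-lactamase cleavage of CCF4 after 2 h room-temperature loading. HEK293 reporter cells in 1% charcoal/dextran-treated FBS had received compound and rosiglitazone for 16 h.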

[8] = qHTS assay for small molecule agonists of the antioxidant response element (ARE) signaling pathway (AID 651741; active = well fitted activation curve with a large enough effect in the signal ratio; the % refers to the signal ratio; note: % of control where 0% means no effect)
Outline: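 Stably integrated ARE-beta-lactamase reporter HepG2 cells; 16 h compound incubation, 37 C; LiveBLAzer FRET substrate 2 h at room temperature; fluorescence intensity.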

[9] = biological target: Androgen receptor (Homo sapiens) (UniProt P10275); experiment: qHTS assay for small molecule agonists of androgen receptor signaling (AID 588515; active = well fitted curve in the direction sought with a large enough effect in the signal ratio, with a control signal flat; the % refers to the signal ratio; note: % is set by controls: 0 for no effect and ±100 for the full control effect); settings: AR-UAS-bla HEK293, beta-lactamase ratio, agonist 16 h; activation: active compounds read high
Androgen receptor (Homo sapiens), sequence (P10275 whole entry, looked up): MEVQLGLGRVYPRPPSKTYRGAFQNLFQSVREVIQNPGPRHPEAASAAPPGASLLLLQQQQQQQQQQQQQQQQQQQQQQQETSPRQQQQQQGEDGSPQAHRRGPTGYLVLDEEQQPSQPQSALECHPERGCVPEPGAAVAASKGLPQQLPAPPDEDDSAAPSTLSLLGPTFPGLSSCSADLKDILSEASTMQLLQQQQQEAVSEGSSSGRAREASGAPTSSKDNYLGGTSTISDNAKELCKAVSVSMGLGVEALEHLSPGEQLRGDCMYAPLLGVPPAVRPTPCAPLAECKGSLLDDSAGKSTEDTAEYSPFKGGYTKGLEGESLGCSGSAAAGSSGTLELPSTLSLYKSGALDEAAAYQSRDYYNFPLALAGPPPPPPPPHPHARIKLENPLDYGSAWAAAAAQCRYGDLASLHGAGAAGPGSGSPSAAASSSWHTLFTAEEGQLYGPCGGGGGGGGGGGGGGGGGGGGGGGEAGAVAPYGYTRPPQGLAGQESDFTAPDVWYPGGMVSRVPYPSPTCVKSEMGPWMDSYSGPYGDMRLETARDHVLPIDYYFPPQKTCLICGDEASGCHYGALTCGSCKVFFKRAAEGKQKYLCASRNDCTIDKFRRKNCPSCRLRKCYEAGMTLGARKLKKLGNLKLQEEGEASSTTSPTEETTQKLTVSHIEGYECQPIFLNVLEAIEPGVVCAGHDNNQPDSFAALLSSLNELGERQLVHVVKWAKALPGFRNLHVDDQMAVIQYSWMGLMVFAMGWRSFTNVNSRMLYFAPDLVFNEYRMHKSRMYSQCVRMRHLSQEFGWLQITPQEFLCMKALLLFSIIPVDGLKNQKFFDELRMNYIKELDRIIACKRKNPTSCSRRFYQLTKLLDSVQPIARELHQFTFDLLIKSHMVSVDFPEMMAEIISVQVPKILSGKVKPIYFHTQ
Outline: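 Stimulation of an AR-responsive β-lactamase reporter in GripTite HEK293 cells was measured after 16 h compound exposure at 37 °C, via CCF4 fluorescence after 2 h RT. EC50 from Hill fits, normalized to R1881 at 30 nM.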

CNc1nc(=O)n(C2CCC(O)CC2)c(=O)n1C (centres undefined)
inactive: Potency [1] | activation [2] 2.82% | Potency [3] | activity change % (negative = inhibition) [4] -13.9% | activation [5] 1.92%

CCCCCC1CCC(=O)O1 (centres undefined)
inactive: Potency [1] | activation [2] -5.15% | Potency [3] | outcome [6]

CC(C)C(=O)OCC(C)(C)C(O)C(C)C (centres undefined)
inactive: Potency [1] | activation [2] -3.75% | Potency [7] | Potency [3] | outcome [6] | activity change % (negative = inhibition) [4] -5.03% | Potency [8] | activation [5] -2.18%

CC(C)c1ccc(C(C)C)cc1
inactive: Potency [1] | activation [2] 1.07% | Potency [3] | Potency [8]

Cn1c(=O)[nH]c(=O)n(C2CCCCC2)c1=O
inactive: Potency [1] | activation [2] 12.5% | Potency [3] | outcome [6] | activity change % (negative = inhibition) [4] 4.13%

c1ccc2c(c1)Cc1ccccc1-2
inactive: Potency [1] | Potency [7] | Potency [3] | activity change % (negative = inhibition) [4] -15.6% | activation [5] 2.83%

CCCCCCCCCCO
inactive: Potency [1] | Potency [3] | outcome [6] | activity change % (negative = inhibition) [4] 16.6% and -15.4% | Potency [8] | activation [5] 1.66% and 2.49%

CC(C)O.CC(C)O.CC(C)O.CC(C)O.[Ti]
inactive: Potency [1] | Potency [7] | Potency [3] | outcome [6] | activity change % (negative = inhibition) [4] -6.47% | Potency [8]

CCCCCCCOC(=O)c1ccccc1C(=O)OCCCCCCC
inactive: activation [9] -1.72% | activation [2] -3.48% | Potency [3] | outcome [6]

CCCCOC(=O)c1ccccc1
inactive: activation [9] 0.383% | activation [2] -8.22% | Potency [3] | outcome [6] | Potency [8] | activation [5] -4.18%

CCCCOCC(C)OCC(C)O (centres undefined)
inactive: Potency [1] | Potency [7] | Potency [3] | outcome [6] | activity change % (negative = inhibition) [4] -10.2%

CCC(=O)OCCc1ccccc1
inactive: Potency [1] | activation [2] -12.1% | Potency [3] | activity change % (negative = inhibition) [4] -6.7% | activation [5] -3.48%

CCSC(=O)N(CC(C)C)CC(C)C
inactive: activation [9] 3.31% | activation [2] -2.35% | Potency [3] | outcome [6] | Potency [8]

Cc1ccc(C(=O)c2ccccc2)cc1
inactive: activation [9] 1.33% | activation [2] 2.58% | Potency [3] | activity change % (negative = inhibition) [4] -19.1% | Potency [8] | activation [5] 3.79%

CCCCOC(=O)/C=C\C(=O)OCCCC
inactive: Potency [1] | activation [2] -13.3% | Potency [3] | activity change % (negative = inhibition) [4] 17.7% | activation [5] 5.06%
